# From paper PMC7862700, “An all-to-all approach to the identification of sequence-specific readers for epigenetic DNA modifications on cytosine”
# Assays:
# Experiment in all cases: DAPPL (digital affinity profiling via proximity ligation, sequencing); 10 mM Tris-HCl pH 7.5, 50 mM NaCl, 1 mM DTT, 4% glycerol, room temperature, 30 min; GST-TFs on glutathione beads, 16-mer random dsDNA library, 0.1% formaldehyde crosslink after washing; high values mean tight binding
# [1] = target: T1, FLI1 (Homo sapiens, UniProt Q01543 1-452); settings: protein: recombinant; tags: N-terminal GST; dsDNA, one strand shown
# T1 sequence: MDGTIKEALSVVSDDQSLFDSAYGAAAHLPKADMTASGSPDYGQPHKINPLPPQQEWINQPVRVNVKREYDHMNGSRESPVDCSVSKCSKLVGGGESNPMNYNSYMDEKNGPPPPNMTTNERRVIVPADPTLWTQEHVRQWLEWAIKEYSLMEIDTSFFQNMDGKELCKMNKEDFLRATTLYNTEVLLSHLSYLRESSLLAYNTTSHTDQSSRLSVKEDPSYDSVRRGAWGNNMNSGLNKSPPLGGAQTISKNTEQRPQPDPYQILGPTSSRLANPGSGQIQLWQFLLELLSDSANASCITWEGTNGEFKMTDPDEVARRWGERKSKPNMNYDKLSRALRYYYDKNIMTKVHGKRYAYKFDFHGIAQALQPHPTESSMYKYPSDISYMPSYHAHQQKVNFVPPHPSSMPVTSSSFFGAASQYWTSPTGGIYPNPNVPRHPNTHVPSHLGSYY
# Outline: (§1)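 Human transcription factors fused to GST were expressed in yeast, captured on glutathione beads, given DNA barcodes and pooled with a GST-only negative control. Pools were incubated with 200 nmole of a 16-mer random double-stranded DNA library in Tris/NaCl/DTT/glycerol buffer at room temperature for 30 min. They were then washed, crosslinked with 0.1% formaldehyde, proximity-ligated (BsaI/T4 ligase, 1 h, 37 °C), PCR-amplified and sequenced on an Illumina NextSeq500. Binding signal is each 6-mer's read frequency for a factor divided by its frequency for the GST control.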
# [2] = target: T2, ELK1 (Homo sapiens, UniProt P19419 1-428); settings: protein: recombinant; tags: N-terminal GST; dsDNA, one strand shown
# T2 sequence: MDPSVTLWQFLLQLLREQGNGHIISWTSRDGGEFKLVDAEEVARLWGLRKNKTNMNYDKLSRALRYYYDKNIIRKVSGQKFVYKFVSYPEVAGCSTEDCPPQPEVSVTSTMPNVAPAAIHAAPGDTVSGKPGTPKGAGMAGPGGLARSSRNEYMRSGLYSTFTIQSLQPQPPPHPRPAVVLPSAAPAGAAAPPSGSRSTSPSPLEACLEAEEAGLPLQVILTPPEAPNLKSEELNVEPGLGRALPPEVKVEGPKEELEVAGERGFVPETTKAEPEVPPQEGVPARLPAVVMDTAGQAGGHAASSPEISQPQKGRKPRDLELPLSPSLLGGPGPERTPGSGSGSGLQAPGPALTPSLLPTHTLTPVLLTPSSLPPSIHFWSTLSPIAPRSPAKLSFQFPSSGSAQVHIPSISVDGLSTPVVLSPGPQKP
# Outline: as §1
# [3] = target: T3, GABPA (Homo sapiens, UniProt Q06546 1-454); settings: protein: recombinant; tags: N-terminal GST; dsDNA, one strand shown
# T3 sequence: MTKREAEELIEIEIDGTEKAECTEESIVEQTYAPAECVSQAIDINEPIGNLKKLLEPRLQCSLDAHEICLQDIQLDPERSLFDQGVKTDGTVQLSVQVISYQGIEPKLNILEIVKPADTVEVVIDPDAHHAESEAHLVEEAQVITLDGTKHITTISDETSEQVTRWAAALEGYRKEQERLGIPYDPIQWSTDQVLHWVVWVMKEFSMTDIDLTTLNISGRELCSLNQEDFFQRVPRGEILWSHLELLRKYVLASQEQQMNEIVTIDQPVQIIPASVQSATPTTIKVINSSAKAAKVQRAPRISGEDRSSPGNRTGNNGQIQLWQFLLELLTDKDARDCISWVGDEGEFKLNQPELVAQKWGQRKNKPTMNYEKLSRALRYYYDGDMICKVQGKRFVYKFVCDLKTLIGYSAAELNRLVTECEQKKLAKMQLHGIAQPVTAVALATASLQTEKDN
# Outline: as §1
# [4] = target: T4, ERG (Homo sapiens, UniProt P11308 1-479); settings: protein: recombinant; tags: N-terminal GST; dsDNA, one strand shown
# T4 sequence: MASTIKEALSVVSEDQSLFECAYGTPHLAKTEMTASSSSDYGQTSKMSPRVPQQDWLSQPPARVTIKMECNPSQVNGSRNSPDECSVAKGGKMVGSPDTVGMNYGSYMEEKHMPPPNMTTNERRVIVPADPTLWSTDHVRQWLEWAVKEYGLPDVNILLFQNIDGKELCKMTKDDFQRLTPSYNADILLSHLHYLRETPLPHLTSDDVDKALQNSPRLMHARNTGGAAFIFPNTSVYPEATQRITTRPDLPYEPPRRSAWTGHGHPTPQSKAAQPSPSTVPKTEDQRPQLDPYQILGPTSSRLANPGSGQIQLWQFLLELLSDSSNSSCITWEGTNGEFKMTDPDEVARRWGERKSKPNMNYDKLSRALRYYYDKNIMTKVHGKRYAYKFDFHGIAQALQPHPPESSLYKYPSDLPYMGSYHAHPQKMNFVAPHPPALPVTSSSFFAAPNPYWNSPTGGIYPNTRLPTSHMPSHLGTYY
# Outline: as §1
# [5] = target: ELF1 (Homo sapiens, UniProt P32519 1-619); settings: protein: recombinant; tags: N-terminal GST; dsDNA, one strand shown
# ELF1, sequence (P32519 whole entry): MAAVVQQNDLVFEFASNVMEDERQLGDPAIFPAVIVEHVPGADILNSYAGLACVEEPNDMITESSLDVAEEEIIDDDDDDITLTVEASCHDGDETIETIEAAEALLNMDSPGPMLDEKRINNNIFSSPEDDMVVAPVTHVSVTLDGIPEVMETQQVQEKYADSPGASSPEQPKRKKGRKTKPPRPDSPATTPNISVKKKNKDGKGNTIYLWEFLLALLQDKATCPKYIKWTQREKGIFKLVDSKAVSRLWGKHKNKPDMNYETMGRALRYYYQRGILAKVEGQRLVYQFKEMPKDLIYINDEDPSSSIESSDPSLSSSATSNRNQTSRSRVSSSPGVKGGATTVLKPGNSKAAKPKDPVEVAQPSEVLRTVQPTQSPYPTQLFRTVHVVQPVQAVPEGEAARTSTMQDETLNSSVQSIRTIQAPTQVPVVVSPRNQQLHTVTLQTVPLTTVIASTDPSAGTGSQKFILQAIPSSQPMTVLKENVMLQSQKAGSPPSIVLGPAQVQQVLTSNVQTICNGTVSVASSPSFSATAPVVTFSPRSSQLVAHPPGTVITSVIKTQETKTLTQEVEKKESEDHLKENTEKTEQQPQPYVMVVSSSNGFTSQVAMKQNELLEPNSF
# Outline: as §1
# [6] = target: T5, EHF (Homo sapiens, UniProt Q9NZC4 1-300); settings: protein: recombinant; tags: N-terminal GST; dsDNA, one strand shown
# T5 sequence: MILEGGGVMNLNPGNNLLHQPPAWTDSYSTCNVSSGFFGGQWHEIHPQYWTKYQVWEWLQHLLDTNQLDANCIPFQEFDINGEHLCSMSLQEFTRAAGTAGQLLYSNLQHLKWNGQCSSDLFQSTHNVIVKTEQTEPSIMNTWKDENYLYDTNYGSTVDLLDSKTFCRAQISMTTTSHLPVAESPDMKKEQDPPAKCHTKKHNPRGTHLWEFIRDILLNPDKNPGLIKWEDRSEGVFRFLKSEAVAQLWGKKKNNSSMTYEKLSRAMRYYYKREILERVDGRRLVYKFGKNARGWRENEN
# Outline: as §1
# [7] = target: SPI1 (Homo sapiens, UniProt P17947 1-270); settings: protein: recombinant; tags: N-terminal GST; dsDNA, one strand shown
# Outline: as §1
# [8] = target: SPIB (Homo sapiens, UniProt Q01892 1-262); settings: protein: recombinant; tags: N-terminal GST; dsDNA, one strand shown
# SPIB, sequence (Q01892 whole entry): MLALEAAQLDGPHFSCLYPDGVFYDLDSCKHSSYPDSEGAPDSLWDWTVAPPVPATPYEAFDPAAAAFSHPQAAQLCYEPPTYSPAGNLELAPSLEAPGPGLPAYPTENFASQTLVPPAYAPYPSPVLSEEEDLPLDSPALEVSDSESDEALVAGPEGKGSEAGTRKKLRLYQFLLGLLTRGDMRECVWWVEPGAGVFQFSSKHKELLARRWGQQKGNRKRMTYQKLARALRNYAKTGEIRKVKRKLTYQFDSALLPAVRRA
# Outline: as §1
# [9] = target: T6, ELK3 (Homo sapiens, UniProt P41970 1-407); settings: protein: recombinant; tags: N-terminal GST; dsDNA, one strand shown
# T6 sequence: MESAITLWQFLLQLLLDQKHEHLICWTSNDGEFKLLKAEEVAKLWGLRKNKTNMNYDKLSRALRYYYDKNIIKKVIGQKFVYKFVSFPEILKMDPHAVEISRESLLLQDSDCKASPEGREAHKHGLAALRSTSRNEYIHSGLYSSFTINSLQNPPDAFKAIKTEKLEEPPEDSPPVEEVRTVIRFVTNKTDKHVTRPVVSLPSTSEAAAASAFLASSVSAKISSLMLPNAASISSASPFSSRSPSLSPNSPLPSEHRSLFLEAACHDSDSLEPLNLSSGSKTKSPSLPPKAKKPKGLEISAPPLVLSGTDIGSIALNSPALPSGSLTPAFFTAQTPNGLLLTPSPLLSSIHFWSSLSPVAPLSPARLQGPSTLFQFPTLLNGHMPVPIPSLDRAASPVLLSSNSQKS
# Outline: as §1
# [10] = target: T7, FEV (Homo sapiens, UniProt Q99581 1-238); settings: protein: recombinant; tags: N-terminal GST; dsDNA, one strand shown
# T7 sequence: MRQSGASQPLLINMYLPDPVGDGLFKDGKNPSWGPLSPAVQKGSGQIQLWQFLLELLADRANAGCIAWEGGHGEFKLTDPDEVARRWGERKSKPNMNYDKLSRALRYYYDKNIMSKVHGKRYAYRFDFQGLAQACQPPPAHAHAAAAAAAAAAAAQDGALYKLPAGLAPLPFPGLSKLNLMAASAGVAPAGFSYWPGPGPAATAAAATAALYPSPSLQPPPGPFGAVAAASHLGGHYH
# Outline: as §1
# [11] = target: ETV5 (Homo sapiens, UniProt P41161 1-510); settings: protein: recombinant; tags: N-terminal GST; dsDNA, one strand shown
# ETV5, sequence (P41161 whole entry): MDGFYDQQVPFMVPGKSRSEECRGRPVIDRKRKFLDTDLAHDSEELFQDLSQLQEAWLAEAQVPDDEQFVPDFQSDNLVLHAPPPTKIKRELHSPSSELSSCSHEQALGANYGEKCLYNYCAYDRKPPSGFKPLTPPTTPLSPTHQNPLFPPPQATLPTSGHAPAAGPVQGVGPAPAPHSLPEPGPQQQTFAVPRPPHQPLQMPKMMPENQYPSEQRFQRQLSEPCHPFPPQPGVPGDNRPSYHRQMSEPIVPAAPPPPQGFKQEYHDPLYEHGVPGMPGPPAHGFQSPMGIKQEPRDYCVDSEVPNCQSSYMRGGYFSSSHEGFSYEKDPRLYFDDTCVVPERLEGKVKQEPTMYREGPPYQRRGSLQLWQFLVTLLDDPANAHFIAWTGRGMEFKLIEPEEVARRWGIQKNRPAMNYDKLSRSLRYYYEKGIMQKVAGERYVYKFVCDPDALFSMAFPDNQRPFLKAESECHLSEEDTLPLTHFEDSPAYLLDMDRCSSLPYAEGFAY
# Outline: as §1
# [12] = target: HSF1 (Homo sapiens, UniProt Q00613 1-529); settings: protein: recombinant; tags: N-terminal GST; chain copies: 3; dsDNA, one strand shown
# HSF1, sequence (Q00613 whole entry): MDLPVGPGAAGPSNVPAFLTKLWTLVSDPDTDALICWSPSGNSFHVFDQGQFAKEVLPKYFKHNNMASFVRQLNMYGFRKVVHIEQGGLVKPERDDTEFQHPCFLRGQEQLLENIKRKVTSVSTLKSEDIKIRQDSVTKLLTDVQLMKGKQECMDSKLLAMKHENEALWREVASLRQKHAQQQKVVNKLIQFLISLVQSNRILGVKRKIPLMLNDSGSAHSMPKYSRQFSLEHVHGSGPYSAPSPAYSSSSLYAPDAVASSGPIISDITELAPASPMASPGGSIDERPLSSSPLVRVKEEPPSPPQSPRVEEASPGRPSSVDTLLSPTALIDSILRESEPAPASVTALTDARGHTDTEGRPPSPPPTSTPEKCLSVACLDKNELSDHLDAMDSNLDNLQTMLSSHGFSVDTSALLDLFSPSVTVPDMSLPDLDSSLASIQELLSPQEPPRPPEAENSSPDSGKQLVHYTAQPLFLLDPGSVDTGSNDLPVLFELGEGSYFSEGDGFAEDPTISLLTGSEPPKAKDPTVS
# Outline: as §1
# [13] = target: T8, SPIC (Homo sapiens, UniProt Q8N5J4 1-248); settings: protein: recombinant; tags: N-terminal GST; dsDNA, one strand shown
# T8 sequence: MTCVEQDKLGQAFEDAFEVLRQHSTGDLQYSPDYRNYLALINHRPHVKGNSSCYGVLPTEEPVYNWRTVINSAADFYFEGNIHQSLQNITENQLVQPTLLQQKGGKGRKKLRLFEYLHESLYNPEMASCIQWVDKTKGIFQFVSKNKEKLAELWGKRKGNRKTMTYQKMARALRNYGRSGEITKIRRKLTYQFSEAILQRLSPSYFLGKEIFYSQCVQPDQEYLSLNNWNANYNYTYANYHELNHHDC
# Outline: as §1
# [14] = target: ELF4 (Homo sapiens, UniProt Q99607 1-663); settings: protein: recombinant; tags: N-terminal GST; dsDNA, one strand shown
# ELF4, sequence (Q99607 whole entry): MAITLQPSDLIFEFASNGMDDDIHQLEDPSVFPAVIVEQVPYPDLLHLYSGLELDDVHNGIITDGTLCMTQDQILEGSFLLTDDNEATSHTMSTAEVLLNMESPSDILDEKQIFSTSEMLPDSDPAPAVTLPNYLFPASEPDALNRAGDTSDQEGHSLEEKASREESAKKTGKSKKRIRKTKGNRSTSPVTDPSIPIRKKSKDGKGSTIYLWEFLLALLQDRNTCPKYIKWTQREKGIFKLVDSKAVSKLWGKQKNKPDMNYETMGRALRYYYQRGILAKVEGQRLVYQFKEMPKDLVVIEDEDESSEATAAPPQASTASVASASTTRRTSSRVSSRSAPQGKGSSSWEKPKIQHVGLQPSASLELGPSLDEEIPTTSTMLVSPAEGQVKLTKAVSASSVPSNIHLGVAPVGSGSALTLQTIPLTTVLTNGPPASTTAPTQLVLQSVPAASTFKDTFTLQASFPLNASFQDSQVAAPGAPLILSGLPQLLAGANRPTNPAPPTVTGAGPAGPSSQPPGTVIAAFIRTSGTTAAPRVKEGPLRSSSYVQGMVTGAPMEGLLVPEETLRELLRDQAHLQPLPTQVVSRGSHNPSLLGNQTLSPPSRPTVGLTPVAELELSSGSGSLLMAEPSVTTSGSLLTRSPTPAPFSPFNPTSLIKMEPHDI
# Outline: as §1
# [15] = target: T9, ELK4 (Homo sapiens, UniProt P28324-2 1-405); settings: protein: recombinant; tags: N-terminal GST; dsDNA, one strand shown
# T9 sequence: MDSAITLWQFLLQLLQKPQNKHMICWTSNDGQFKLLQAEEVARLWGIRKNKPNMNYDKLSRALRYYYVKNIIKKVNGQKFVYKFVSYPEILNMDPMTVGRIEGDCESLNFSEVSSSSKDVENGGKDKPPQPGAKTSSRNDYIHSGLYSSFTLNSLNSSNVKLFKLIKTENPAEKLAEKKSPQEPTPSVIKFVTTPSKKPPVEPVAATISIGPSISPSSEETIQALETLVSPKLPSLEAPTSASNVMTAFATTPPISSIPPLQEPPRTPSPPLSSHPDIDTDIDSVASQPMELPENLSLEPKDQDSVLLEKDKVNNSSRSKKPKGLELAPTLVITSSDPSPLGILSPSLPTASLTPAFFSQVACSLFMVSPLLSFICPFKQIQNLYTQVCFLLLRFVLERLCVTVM
# Outline: as §1
# [16] = target: T10, ETV2 (Homo sapiens, UniProt O00321 1-342); settings: protein: recombinant; tags: N-terminal GST; dsDNA, one strand shown
# T10 sequence: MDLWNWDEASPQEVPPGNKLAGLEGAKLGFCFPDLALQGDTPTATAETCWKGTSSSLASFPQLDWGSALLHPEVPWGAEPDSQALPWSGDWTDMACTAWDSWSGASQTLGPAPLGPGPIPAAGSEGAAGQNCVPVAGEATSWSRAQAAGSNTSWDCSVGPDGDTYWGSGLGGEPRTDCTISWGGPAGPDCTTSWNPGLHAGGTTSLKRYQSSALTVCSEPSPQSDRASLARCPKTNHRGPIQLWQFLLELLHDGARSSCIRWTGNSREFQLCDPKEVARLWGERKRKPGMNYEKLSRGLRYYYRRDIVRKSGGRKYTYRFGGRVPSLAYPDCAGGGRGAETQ
# Outline: as §1
# [17] = target: T11, ELF3 (Homo sapiens, UniProt P78545 1-371); settings: protein: recombinant; tags: N-terminal GST; dsDNA, one strand shown
# T11 sequence: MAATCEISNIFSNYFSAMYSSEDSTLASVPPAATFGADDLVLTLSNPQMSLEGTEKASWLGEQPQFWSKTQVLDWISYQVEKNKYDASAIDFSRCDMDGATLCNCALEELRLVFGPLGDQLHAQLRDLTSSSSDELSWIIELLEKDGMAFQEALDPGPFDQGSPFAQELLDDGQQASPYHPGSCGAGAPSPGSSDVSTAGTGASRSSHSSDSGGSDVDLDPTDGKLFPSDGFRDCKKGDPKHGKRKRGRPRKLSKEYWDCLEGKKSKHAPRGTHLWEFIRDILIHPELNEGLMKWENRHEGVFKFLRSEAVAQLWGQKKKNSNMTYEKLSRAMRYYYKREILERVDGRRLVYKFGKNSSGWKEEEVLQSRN
# Outline: as §1
# [18] = target: CRX (Homo sapiens, UniProt O43186 1-299); settings: protein: recombinant; tags: N-terminal GST; dsDNA, one strand shown
# CRX, sequence (O43186 whole entry): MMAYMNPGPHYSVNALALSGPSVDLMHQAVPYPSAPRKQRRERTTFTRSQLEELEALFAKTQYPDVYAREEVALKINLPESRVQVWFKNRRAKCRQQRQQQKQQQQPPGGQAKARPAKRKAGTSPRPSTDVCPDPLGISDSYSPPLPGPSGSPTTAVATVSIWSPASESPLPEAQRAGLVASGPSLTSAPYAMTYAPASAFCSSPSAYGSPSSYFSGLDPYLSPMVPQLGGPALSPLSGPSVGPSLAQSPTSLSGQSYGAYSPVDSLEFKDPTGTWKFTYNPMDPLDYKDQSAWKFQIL
# Outline: as §1
# [19] = target: ETV1 (Homo sapiens, UniProt P50549 1-477); settings: protein: recombinant; tags: N-terminal GST; dsDNA, one strand shown
# ETV1, sequence (P50549 whole entry): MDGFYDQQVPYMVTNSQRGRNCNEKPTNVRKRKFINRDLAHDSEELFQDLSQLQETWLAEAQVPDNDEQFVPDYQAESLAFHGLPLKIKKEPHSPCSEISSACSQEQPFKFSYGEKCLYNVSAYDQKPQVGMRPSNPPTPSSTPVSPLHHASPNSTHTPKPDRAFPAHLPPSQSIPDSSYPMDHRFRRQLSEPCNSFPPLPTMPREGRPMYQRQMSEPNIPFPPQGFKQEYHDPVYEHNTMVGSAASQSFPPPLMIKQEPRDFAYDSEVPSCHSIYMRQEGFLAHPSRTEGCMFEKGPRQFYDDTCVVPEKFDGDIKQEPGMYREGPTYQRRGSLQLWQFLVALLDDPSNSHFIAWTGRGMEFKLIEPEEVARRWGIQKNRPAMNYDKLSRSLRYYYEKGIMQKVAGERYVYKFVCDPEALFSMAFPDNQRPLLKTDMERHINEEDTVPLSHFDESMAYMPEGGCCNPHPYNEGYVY
# Outline: as §1
sequence,measurement,setting,value
AATGCC,binding signal,[1],"1.06 fold enrichment (6-mer frequency, TF over GST control)"
same,binding signal,[2],"1.19 fold enrichment (6-mer frequency, TF over GST control)"
same,binding signal,[3],"1.17 fold enrichment (6-mer frequency, TF over GST control)"
same,binding signal,[4],"1.18 fold enrichment (6-mer frequency, TF over GST control)"
same,binding signal,[5],"1.13 fold enrichment (6-mer frequency, TF over GST control)"
same,binding signal,[6],"1.18 fold enrichment (6-mer frequency, TF over GST control)"
same,binding signal,[7],"1.06 fold enrichment (6-mer frequency, TF over GST control)"
same,binding signal,[8],"1.17 fold enrichment (6-mer frequency, TF over GST control)"
same,binding signal,[9],"1.08 fold enrichment (6-mer frequency, TF over GST control)"
same,binding signal,[10],"1.23 fold enrichment (6-mer frequency, TF over GST control)"
same,binding signal,[11],"1.2 fold enrichment (6-mer frequency, TF over GST control)"
same,binding signal,[12],"1.07 fold enrichment (6-mer frequency, TF over GST control)"
same,binding signal,[13],"1.07 fold enrichment (6-mer frequency, TF over GST control)"
same,binding signal,[14],"1.21 fold enrichment (6-mer frequency, TF over GST control)"
same,binding signal,[15],"1.16 fold enrichment (6-mer frequency, TF over GST control)"
same,binding signal,[16],"1.06 fold enrichment (6-mer frequency, TF over GST control)"
same,binding signal,[17],"1.24 fold enrichment (6-mer frequency, TF over GST control)"
same,binding signal,[18],"1.16 fold enrichment (6-mer frequency, TF over GST control)"
same,binding signal,[19],"1.11 fold enrichment (6-mer frequency, TF over GST control)"
